# Source: the supplement of paper PMC13094657
# ± gives the standard deviation of the averaged measurements.
# Columns and labels:
# MDA-MB-231 [1] = assay: cell viability relative to vehicle unstimulated control (fraction); higher = more viable cells; conditions: pre-treatment time: 18 h then 24 h IFNg/TNF
# MDA-MB-231 [2] = assay: kynurenine production, fold change vs DMSO IFNg/TNF control; higher = more kynurenine produced (less inhibition); conditions: pre-treatment time: 18 h then 24 h IFNg/TNF
# How it was run: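 MDA-MB-231 cells (7 × 10^4/well, 96-well plates, seeded 24 h earlier) were pre-treated 18 h with each natural product in 0.1% DMSO, then stimulated 24 h with IFNγ (1 U/ml) and TNF (6.25 ng/ml) at 37°C. Supernatant kynurenine was read at 492 nm after trichloroacetic acid and p-dimethylaminobenzaldehyde treatment, against 0–100 μM standards. Kynurenine production is the fold change over cytokine-stimulated vehicle wells on the same plate, averaged over duplicate plates in the first screening round.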
# 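Throughout, for cell viability relative to vehicle unstimulated control: viability of the cells left after supernatant collection, read with Deep Blue dye added for 4 h, as absorbance at 570 nm minus 600 nm.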
compound,measurement,setting,value
C=C(C)C(=O)O[C@H]1[C@@H]2[C@H](C)C(=O)O[C@@H]2C[C@@H](C)[C@@H]2C=CC(=O)[C@]21C [Arnicolide D] (compound dose: 10 uM),cell viability,MDA-MB-231 [1],0.784 ± 0.08
same,kynurenine production,MDA-MB-231 [2],0.153 ± 0.067
C[C@@H]1CC[C@@]2(OC1)O[C@H]1[C@@H](O)[C@H]3[C@@H]4CC[C@H]5C[C@@H](O[C@@H]6O[C@H](CO)[C@H](O[C@@H]7O[C@H](CO)[C@@H](O)[C@H](O[C@@H]8OC[C@@H](O)[C@H](O)[C@H]8O)[C@H]7O[C@@H]7O[C@H](CO)[C@H](O)[C@H](O[C@@H]8O[C@H](CO)[C@@H](O)[C@H](O)[C@H]8O)[C@H]7O)[C@H](O)[C@H]6O)[C@H](O)C[C@]5(C)[C@H]4CC[C@]3(C)[C@H]1[C@@H]2C [Digitonin] (compound dose: 10 uM),cell viability,MDA-MB-231 [1],0.694 ± 0.021
same,kynurenine production,MDA-MB-231 [2],0.617 ± 0.019
CC(C)=CCC[C@@](C)(O)[C@H]1CC[C@]2(C)[C@@H]1[C@H](O)C[C@@H]1[C@@]3(C)CC[C@H](O)C(C)(C)[C@@H]3[C@@H](O[C@@H]3O[C@H](CO)[C@@H](O)[C@H](O)[C@H]3O)C[C@]12C [(20R)-Ginsenoside Rh1] (compound dose: 10 uM),cell viability,MDA-MB-231 [1],0.9611 ± 0.0044
same,kynurenine production,MDA-MB-231 [2],0.887 ± 0.031
CN1[C@@H]2CC(O)C[C@H]1[C@@H]1O[C@@H]12 (some centres not stated) [Scopine] (compound dose: 10 uM),cell viability,MDA-MB-231 [1],1
same,kynurenine production,MDA-MB-231 [2],0.798 ± 0.03
CCCCCCCCCCCCCC(=O)O[C@@H]1[C@@H](C)[C@@]2(O)[C@@H](C=C(CO)C[C@]3(O)C(=O)C(C)=C[C@@H]23)[C@@H]2C(C)(C)[C@]12OC(C)=O [12-O-tetradecanoyl phorbol-13-acetate] (compound dose: 10 uM),cell viability,MDA-MB-231 [1],1.06 ± 0.043
same,kynurenine production,MDA-MB-231 [2],0.858 ± 0.021
CC(C)=CCC[C@](C)(O)[C@H]1CC[C@]2(C)[C@@H]1[C@H](O)C[C@@H]1[C@@]3(C)CC[C@H](O[C@@H]4O[C@H](CO)[C@@H](O)[C@H](O)[C@H]4O)C(C)(C)[C@@H]3CC[C@]12C [Ginsenoside Rh2] (compound dose: 10 uM),cell viability,MDA-MB-231 [1],0.908 ± 0.049
same,kynurenine production,MDA-MB-231 [2],0.84 ± 0.19
COc1cc2c3c(c1OC)-c1ccccc1C[C@H]3N(C)CC2 [Nuciferine] (compound dose: 10 uM),cell viability,MDA-MB-231 [1],1.05 ± 0.051
same,kynurenine production,MDA-MB-231 [2],1.1 ± 0.08
C=C1[C@H](OC(=O)c2ccccc2)C[C@H]2[C@@H](/C=C(\C)C(=O)[C@@]3(OC(C)=O)C[C@H](C)[C@H](OC(=O)c4ccccc4)[C@@H]3[C@H]1OC(C)=O)C2(C)C [Euphorbia Factor L2] (compound dose: 10 uM),cell viability,MDA-MB-231 [1],0.847 ± 0.044
same,kynurenine production,MDA-MB-231 [2],0.5 ± 0.15
CC(C)=CCC[C@H](C(=O)O)[C@H]1CC[C@]2(C)C3=C(CC[C@@]12C)[C@@]1(C)CCC(=O)C(C)(C)[C@H]1CC3 [β-Elemonic acid] (compound dose: 10 uM),cell viability,MDA-MB-231 [1],1.03 ± 0.034
same,kynurenine production,MDA-MB-231 [2],1.161 ± 0.0012
C[C@@H]1C(=O)O[C@H]2[C@H](O)[C@@]34O[C@@H]5OC(=O)[C@H](O)[C@@]56[C@H](C(C)(C)C)[C@H](O)C(OC3=O)[C@]64[C@@]12O (some centres not stated) [Ginkgolide C] (compound dose: 10 uM),cell viability,MDA-MB-231 [1],0.9704 ± 0.0066
same,kynurenine production,MDA-MB-231 [2],0.947 ± 0.088
"C=C1CC[C@H]2[C@@H](/C=C(\C)C(=O)[C@@]3(OC(C)=O)C[C@H](C)[C@H](OC(=O)c4ccccc4)[C@@H]3[C@H]1OC(C)=O)C2(C)C [5,15-Diacetyl-3-benzoyllathyrol] (compound dose: 10 uM)",cell viability,MDA-MB-231 [1],1.031 ± 0.01
same,kynurenine production,MDA-MB-231 [2],0.94 ± 0.14
C[C@@H]1CC[C@@]2(OC1)O[C@H]1C[C@H]3[C@@H]4CC=C5C[C@@H](O[C@@H]6O[C@H](CO)[C@@H](O[C@@H]7O[C@@H](C)[C@H](O[C@@H]8O[C@@H](C)[C@H](O)[C@@H](O)[C@H]8O)[C@@H](O)[C@H]7O)[C@H](O)[C@H]6O[C@@H]6O[C@@H](C)[C@H](O)[C@@H](O)[C@H]6O)CC[C@]5(C)[C@H]4CC[C@]3(C)[C@H]1[C@@H]2C [Formosanin C] (compound dose: 10 uM),cell viability,MDA-MB-231 [1],-0.00547 ± 0.0077
same,kynurenine production,MDA-MB-231 [2],0.125 ± 0.075
O=C(/C=C/c1ccccc1)OC[C@H]1O[C@@H](O[C@@H]2OC=C[C@H]3[C@H](O)[C@@H]4O[C@]4(CO)[C@@H]23)[C@H](O)[C@@H](O)[C@@H]1O [Picroside I] (compound dose: 10 uM),cell viability,MDA-MB-231 [1],0.9642 ± 0.0044
same,kynurenine production,MDA-MB-231 [2],0.923 ± 0.05
"CC1=C[C@]23C(=O)[C@@H](C=C(COC(=O)c4ccccc4)[C@@H](O)[C@]2(O)[C@H]1OC(=O)c1ccccc1)[C@H]1[C@@H](C[C@H]3C)C1(C)C [Ingenol 3,20-dibenzoate] (compound dose: 10 uM)",cell viability,MDA-MB-231 [1],1.05 ± 0.061
same,kynurenine production,MDA-MB-231 [2],0.6413 ± 0.0018
C=C[C@@H]1C2=CCOC(=O)C2=CO[C@H]1O[C@@H]1O[C@H](CO)[C@@H](O)[C@H](O)[C@H]1O [Gentiopicroside] (compound dose: 10 uM),cell viability,MDA-MB-231 [1],0.981 ± 0.0079
same,kynurenine production,MDA-MB-231 [2],0.904 ± 0.09
CC1=C[C@]23C(=O)[C@@H](C=C(CO)[C@@H](O)[C@]2(O)[C@H]1O)[C@H]1[C@@H](C[C@H]3C)C1(C)C [Ingenol] (compound dose: 10 uM),cell viability,MDA-MB-231 [1],0.906 ± 0.051
same,kynurenine production,MDA-MB-231 [2],0.846 ± 0.12
CC(C)=CCC[C@](C)(O)[C@H]1CC[C@]2(C)[C@@H]1[C@H](O)C[C@@H]1[C@@]3(C)CC[C@H](O)C(C)(C)[C@@H]3[C@@H](O[C@@H]3O[C@H](CO)[C@@H](O)[C@H](O)[C@H]3O)C[C@]12C [Ginsenoside Rh1] (compound dose: 10 uM),cell viability,MDA-MB-231 [1],0.999 ± 0.025
same,kynurenine production,MDA-MB-231 [2],0.852 ± 0.15
CC(=O)O[C@@H]1[C@H]2[C@@H](OC(=O)Cc3ccccc3)[C@@H](C)C[C@]2(OC(C)=O)C(=O)/C(C)=C/[C@@H]2[C@H](CC[C@]13CO3)C2(C)C [Euphorbia Factor L1] (compound dose: 10 uM),cell viability,MDA-MB-231 [1],0.909 ± 0.045
same,kynurenine production,MDA-MB-231 [2],1.11 ± 0.0098
CC(C)c1ccc2c(c1O)CC[C@H]1C3=C(CC[C@]21C)C(=O)OC3 [Triptophenolide] (compound dose: 10 uM),cell viability,MDA-MB-231 [1],0.9594 ± 0.0068
same,kynurenine production,MDA-MB-231 [2],0.815 ± 0.17
C/C=C(/C)C(=O)O[C@H]1C(C)=C[C@]23C(=O)[C@@H](C=C(C)[C@@H](O)[C@]12O)[C@H]1[C@@H](C[C@H]3C)C1(C)C [20-Deoxyingenol 3-angelate] (compound dose: 10 uM),cell viability,MDA-MB-231 [1],1.04 ± 0.05
same,kynurenine production,MDA-MB-231 [2],0.8582 ± 0.0053
O=C(O)c1ccc(=O)[nH]c1 [6-hydroxypyridine-3-carboxylic acid] (compound dose: 10 uM),cell viability,MDA-MB-231 [1],0.99 ± 0.039
same,kynurenine production,MDA-MB-231 [2],0.821 ± 0.09
COc1cc2c(cc1OC)-c1c3c(cc4c1[C@H](C2)N(C)CC4)OCO3 [Dicentrine] (compound dose: 10 uM),cell viability,MDA-MB-231 [1],0.83 ± 0.043
same,kynurenine production,MDA-MB-231 [2],0.432 ± 0.0093
C=C1[C@@H]2CC[C@H]3[C@]4(C)C[C@H](O[C@@H]5O[C@H](CO)[C@@H](OS(=O)(=O)O)[C@H](OS(=O)(=O)O)[C@H]5OC(=O)CC(C)C)CC(C(=O)O)(C(=O)O)[C@H]4CC[C@]3(C2)[C@H]1O [Carboxyatractyloside (dipotassium)] (compound dose: 10 uM),cell viability,MDA-MB-231 [1],1.03 ± 0.071
same,kynurenine production,MDA-MB-231 [2],0.825 ± 0.43
CN[C@H]1CCc2cc(OC)c(OC)c(OC)c2-c2ccc(OC)c(=O)cc21 [Demecolcine (colcemid)] (compound dose: 10 uM),cell viability,MDA-MB-231 [1],0.847 ± 0.13
same,kynurenine production,MDA-MB-231 [2],0.486 ± 0.099
CC(=O)OC(C)(C)/C=C/C(=O)[C@](C)(O)[C@H]1[C@H](O)C[C@@]2(C)[C@@H]3CC=C4[C@@H](C=C(O)C(=O)C4(C)C)[C@]3(C)C(=O)C[C@]12C [Cucurbitacin E] (compound dose: 10 uM),cell viability,MDA-MB-231 [1],0.52 ± 0.0012
same,kynurenine production,MDA-MB-231 [2],0.19 ± 0.034
CC1=C(O)C(=O)C=C2C1=CC=C1[C@@]2(C)CC[C@@]2(C)[C@@H]3C[C@](C)(C(=O)O)CC[C@]3(C)CC[C@]12C [Tripterin] (compound dose: 10 uM),cell viability,MDA-MB-231 [1],0.0346 ± 0.01
same,kynurenine production,MDA-MB-231 [2],0.119 ± 0.017
C=C(CO)C(=O)O[C@H]1CC(=C)[C@@H]2C[C@H](O)C(=C)[C@@H]2[C@H]2OC(=O)C(=C)[C@@H]21 [Cynaropicrin] (compound dose: 10 uM),cell viability,MDA-MB-231 [1],0.69 ± 0.16
same,kynurenine production,MDA-MB-231 [2],0.0672 ± 0.056
O=C1C=C2C=C[C@@H]3C[C@@]2(O1)[C@H]1CCCCN31 [Securinine] (compound dose: 10 uM),cell viability,MDA-MB-231 [1],0.89
same,kynurenine production,MDA-MB-231 [2],0.213 ± 0.096
COc1ccc2c(c1O)-c1c(O)c(OC)cc3c1[C@H](C2)N(C)CC3 [Corytuberine] (compound dose: 10 uM),cell viability,MDA-MB-231 [1],0.829 ± 0.025
same,kynurenine production,MDA-MB-231 [2],0.889 ± 0.11
COc1ccc(CC2c3cc(OC)c(OC)cc3CCN2C)cc1OC (configuration not stated) [Laudanosine] (compound dose: 10 uM),cell viability,MDA-MB-231 [1],1.02 ± 0.043
same,kynurenine production,MDA-MB-231 [2],0.52 ± 0.037
CC(=O)O[C@@H]1[C@H]2[C@@H](OC(=O)Cc3ccccc3)[C@@H](C)C[C@]2(OC(C)=O)C(=O)/C(C)=C/[C@@H]2[C@H](CC[C@]13CO3)C2(C)C [Euphorbia factor L1] (compound dose: 10 uM),cell viability,MDA-MB-231 [1],1.12
same,kynurenine production,MDA-MB-231 [2],1.07 ± 0.11
C[C@@H]1CC[C@H]2[C@@H](C)C(=O)O[C@@H]3O[C@@]4(C)CC[C@@H]1[C@]32OO4 [Artemisinin] (compound dose: 10 uM),cell viability,MDA-MB-231 [1],1.06 ± 0.079
same,kynurenine production,MDA-MB-231 [2],0.581 ± 0.11
COc1ccc2c3c1O[C@H]1CC(=O)C=C[C@@]31CCN(C)C2 [Galanthaminone] (compound dose: 10 uM),cell viability,MDA-MB-231 [1],0.953 ± 0.034
same,kynurenine production,MDA-MB-231 [2],0.7845 ± 0.0068
C[C@]1(C(=O)O)CCC[C@]2(C)c3cc(O)ccc3CC[C@@H]12 [Podocarpic acid] (compound dose: 10 uM),cell viability,MDA-MB-231 [1],0.946 ± 0.07
same,kynurenine production,MDA-MB-231 [2],0.852 ± 0.12
Cc1cc(O)c2c(=O)c3c(O)cc(O)c4c5c(O)cc(O)c6c(=O)c7c(O)cc(C)c8c1c2c(c34)c(c78)c65 [Hypericin] (compound dose: 10 uM),cell viability,MDA-MB-231 [1],0.0887 ± 0.085
same,kynurenine production,MDA-MB-231 [2],0.103 ± 0.063
CC1=C[C@@H]2C(=O)[C@]3(C=C(C)[C@H](O)[C@@]3(O)[C@@H]1O)[C@H](C)C[C@@H]1[C@H]2C1(C)C [20-Deoxyingenol] (compound dose: 10 uM),cell viability,MDA-MB-231 [1],0.975 ± 0.11
same,kynurenine production,MDA-MB-231 [2],0.703 ± 0.12
